Inconclusive results are not listed. Active and inactive are the calls of the source. Unless noted, the call rests on the fitted dose curve; in most records, active means well fitted curve in either direction with a large enough effect (not every such curve was filed as active); inconclusive means small, poorly fitted or top-dose-only effect, or another doubt; inactive means flat fitted curve, though single readings scatter.
Tests used:
[1] = AP1 Signaling Pathway (AID 357); details: ME-180 AP-1-bla reporter, EGF-induced, beta-lactamase ratio, 5 h; at 17.2 µM (top of the series) unless noted;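 further: ME-180 reporter cells stimulated with EGF at its EC50 level; on the % scale 0 is the no-effect control and ±100 the full control effect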
Procedure, shortened: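 First, ME-180 AP-1-bla cells were cultured overnight at 37 °C in low-serum Opti-MEM. Next, titrated compounds with EC50 EGF were incubated 5 hours. Finally, CCF4 was added for 2.5 hours and the 460/530 nm ratio recorded.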

[2] = NFAT Signaling Pathway (AID 444); details: Jurkat NFAT-bla M1, carbachol, beta-lactamase ratio, 5 h; at 17.2 µM (top of the series) unless noted;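 further: carbachol stimulus at about its EC50 of 1 µM final; on the % scale 0 is the no-effect control and ±100 the full control effect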
Procedure, shortened: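 Jurkat cells with NFAT-driven β-lactamase reporter and co-expressed M1 receptor, stimulated with carbachol (final 1 uM, ~EC50), compound titration, 5 h at 37 °C. CCF4 loaded 1 h at RT; 460/530 nm ratio gave %activity and AC50.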

[3] = Stat Signaling Pathway (AID 446); details: ME-180 SIE beta-lactamase reporter, IL-6 stimulated, 5 h; at 17.2 µM (top of the series) unless noted;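 further: ME-180 cervical cancer cells given 40 pM IL-6 alongside compound; SIE-controlled beta-lactamase reporter measured as 460/530 nm FRET emission ratio; on the % scale 0 is the no-effect control and ±100 the full control effect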
Procedure, shortened: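 Emission at 460 and 530 nm (excitation 405 nm) reports SIE-controlled beta-lactamase in ME-180 cells. Cells received compound with 40 pM IL-6 for 5 hrs at 37 C; data scaled between 300 pM IL-6 and 125 nM JAK-inhibitor controls.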

[4] = target: Glucocorticoid receptor (Homo sapiens) (UniProt P04150); assay: GR-GFP Redistribution (AID 450;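 active means compounds whose dose series gives a full or clear partial fitted curve of increased nuclear translocation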; further: potency means the concentration at half of the fitted maximal effect)
Glucocorticoid receptor (Homo sapiens), sequence (P04150 whole entry, looked up, the tested form may be a part): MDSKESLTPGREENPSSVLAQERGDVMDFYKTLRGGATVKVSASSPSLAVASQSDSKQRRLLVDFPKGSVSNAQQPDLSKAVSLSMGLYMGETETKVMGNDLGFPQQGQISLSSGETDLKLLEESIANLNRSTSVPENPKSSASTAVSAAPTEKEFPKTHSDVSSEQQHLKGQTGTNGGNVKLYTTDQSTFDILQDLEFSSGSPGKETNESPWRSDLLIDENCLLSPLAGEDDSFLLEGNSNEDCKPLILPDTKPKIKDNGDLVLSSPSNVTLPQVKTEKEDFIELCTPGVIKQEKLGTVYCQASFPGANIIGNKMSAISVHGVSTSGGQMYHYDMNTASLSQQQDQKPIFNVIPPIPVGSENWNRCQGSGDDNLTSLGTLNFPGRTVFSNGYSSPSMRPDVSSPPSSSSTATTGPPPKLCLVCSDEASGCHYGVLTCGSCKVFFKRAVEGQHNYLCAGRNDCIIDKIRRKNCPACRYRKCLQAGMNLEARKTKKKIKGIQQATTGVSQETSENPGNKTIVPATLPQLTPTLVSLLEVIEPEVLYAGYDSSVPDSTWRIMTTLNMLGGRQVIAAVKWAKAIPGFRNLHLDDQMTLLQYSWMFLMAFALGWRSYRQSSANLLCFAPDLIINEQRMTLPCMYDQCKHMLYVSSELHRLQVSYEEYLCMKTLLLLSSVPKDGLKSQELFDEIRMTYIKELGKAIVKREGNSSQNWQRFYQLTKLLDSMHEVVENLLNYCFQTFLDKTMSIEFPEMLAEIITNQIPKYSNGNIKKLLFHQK

[5] = target: Glucocorticoid receptor (Homo sapiens) (UniProt P04150); assay: GR-EFC Redistribution (AID 451; calls by dose curve; further: potency means the concentration at half of the fitted maximal effect); details: CHO-K1 GR-EFC translocation, beta-gal luminescence, 2 h
Procedure, shortened: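 CHO-K1 cells expressing nuclear EA and GR-ED fragments of b-gal; compounds titrated up to 46 uM final, 2 h at 37 C. GR nuclear translocation read as complemented b-gal luminescence after 1 h RT detection.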

[6] = target: Mitogen-activated protein kinase 10 (Mus musculus) (UniProt Q61831); assay: JNK3 AlphaScreen Assay (AID 530);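 further: kinase came from lysate of stimulated human HepG2 cells; signal reports phosphorylation of biotinylated GST-cJun 1-79 at Ser73 with 10 µM ATP; on the % scale 0 is the no-effect control and ±100 the full control effect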
Procedure, shortened: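 Activity was read by AlphaScreen after JNK3-containing HepG2 lysate (cytokine pre-activated) phosphorylated biotinylated GST-cJun with 10 uM ATP at room temperature. Phospho-Ser73 cJun antibody with Protein-A acceptor beads provided detection.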

[7] = target: 3',5'-cyclic-AMP phosphodiesterase 4B (Homo sapiens) (UniProt Q07343); assay: qHTS Assay for Inhibitors of PDE-IV (AID 607; active means well fitted activation curve with a large enough effect in the main read-out, with a control signal flat, not every such curve was filed as active; further: % of control where 0% means no effect)
3',5'-cyclic-AMP phosphodiesterase 4B (Homo sapiens), sequence (Q07343 whole entry, looked up): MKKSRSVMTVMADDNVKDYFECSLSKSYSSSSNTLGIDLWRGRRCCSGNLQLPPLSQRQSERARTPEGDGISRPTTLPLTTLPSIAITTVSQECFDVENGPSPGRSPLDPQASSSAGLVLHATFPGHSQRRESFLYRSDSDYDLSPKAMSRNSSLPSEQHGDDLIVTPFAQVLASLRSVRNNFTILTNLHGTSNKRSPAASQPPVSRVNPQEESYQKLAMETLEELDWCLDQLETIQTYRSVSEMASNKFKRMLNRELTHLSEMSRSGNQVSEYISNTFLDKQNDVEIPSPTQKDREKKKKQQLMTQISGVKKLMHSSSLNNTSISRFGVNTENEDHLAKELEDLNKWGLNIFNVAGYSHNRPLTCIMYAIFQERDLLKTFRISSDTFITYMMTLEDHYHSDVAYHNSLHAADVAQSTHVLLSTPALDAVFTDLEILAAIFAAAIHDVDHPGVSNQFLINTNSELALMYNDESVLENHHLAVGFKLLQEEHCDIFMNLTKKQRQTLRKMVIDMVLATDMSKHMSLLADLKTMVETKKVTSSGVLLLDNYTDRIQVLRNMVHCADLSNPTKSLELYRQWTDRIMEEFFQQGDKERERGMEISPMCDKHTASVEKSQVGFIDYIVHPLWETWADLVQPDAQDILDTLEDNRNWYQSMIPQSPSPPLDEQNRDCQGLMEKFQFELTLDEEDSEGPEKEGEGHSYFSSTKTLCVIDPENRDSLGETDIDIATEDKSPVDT
Procedure, shortened: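 The readout is membrane depolarisation from a cAMP-sensing CNG channel, detected with a potential dye at ex 535/em 590. Cells were HEK293-derived (endogenous PDE-IV) at 1000 cells/well, titrated up to 22.9 uM final.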

[8] = target: Guanine nucleotide-binding protein G(i) subunit alpha-1 (Homo sapiens) (UniProt P63096); assay: qHTS Assay for Inhibitors of RGS12 GoLoco Motif Activity (Green Fluorophore) (AID 879; active means well fitted curve in the direction sought with a large enough effect; an effect the other way counts as inactive or inconclusive;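 further: 0% = labeled peptide with Gαi1 and full inhibition = labeled peptide alone without protein; negative values mean loss of peptide binding seen as reduced polarization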)
Guanine nucleotide-binding protein G(i) subunit alpha-1 (Homo sapiens), sequence (P63096 whole entry, looked up): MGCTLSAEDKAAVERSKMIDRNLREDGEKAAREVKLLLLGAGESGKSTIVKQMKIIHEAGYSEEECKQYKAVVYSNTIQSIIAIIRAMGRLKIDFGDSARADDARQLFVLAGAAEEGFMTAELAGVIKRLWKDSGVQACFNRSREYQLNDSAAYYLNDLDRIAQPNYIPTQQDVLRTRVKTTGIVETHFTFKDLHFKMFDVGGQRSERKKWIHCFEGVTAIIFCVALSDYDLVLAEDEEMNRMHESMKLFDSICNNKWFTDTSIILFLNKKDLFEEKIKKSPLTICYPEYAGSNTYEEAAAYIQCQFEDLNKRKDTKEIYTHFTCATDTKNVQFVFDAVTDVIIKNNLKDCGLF
Procedure, shortened: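 A drop in FITC polarization marked displacement of the FITC-tagged RGS12 GoLoco peptide (10 nM) from Gαi1 (50 nM). Compounds were incubated 10 min at room temperature in Tris pH 7.5 buffer containing 150 mM NaCl, 0.1 mM GDP and 0.05% NP40; unlabeled peptide titration served as control.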

[9] = qHTS Assay for Identification of Small Molecule Agonists for Thrombopoietin (TPO) Signaling Pathway (AID 917; active means well fitted curve in the direction sought with a large enough effect; an effect the other way counts as inactive or inconclusive; further: on the % scale 0 is the no-effect control and ±100 the full control effect)
Procedure, shortened: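 Ba/F3 (mouse) + hTPO receptor + GpIIb-promoter luciferase; IL-3 withdrawn overnight; compound + 26 pM TPO (EC50), 24 hrs, 37 C, 5% CO2; Steadylite luminescence, 10 min RT.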

[10] = target: Muscarinic acetylcholine receptor M1 (Rattus norvegicus) (UniProt P08482); assay: qHTS Assay for Antagonists of Acetylcholine Muscarinic M1 Receptor: Kinetic Measurement of Intracellular Calcium Response (AID 943; active means well fitted curve in the direction sought with a large enough effect; an effect the other way counts as inactive or inconclusive;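 further: Fluo-4 calcium signal as peak divided by basal fluorescence over 4 min; nearly all actives have a fitted effect of over 75% in size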)
Muscarinic acetylcholine receptor M1 (Rattus norvegicus), sequence (P08482 whole entry, looked up): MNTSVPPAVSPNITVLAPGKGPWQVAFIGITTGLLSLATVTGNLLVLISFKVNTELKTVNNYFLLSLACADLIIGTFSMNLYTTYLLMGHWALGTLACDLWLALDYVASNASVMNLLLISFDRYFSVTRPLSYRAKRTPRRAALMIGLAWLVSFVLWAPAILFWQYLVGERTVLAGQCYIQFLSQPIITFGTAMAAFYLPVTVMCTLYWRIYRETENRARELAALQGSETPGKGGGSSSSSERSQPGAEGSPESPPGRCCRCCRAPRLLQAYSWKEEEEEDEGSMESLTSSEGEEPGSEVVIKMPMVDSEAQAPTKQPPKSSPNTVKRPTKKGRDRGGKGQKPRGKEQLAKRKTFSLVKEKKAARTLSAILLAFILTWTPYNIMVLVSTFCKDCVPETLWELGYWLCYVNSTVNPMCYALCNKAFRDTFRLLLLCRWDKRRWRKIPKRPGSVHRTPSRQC
Procedure, shortened: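 Antagonism measured as reduction of carbachol-evoked (EC80, 100 nM final) calcium flux in rat M1-CHO cells after 10 min compound exposure. Fluo-4 signal read kinetically; ratio of maximal to basal fluorescence.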

[11] = target: Muscarinic acetylcholine receptor M1 (Rattus norvegicus) (UniProt P08482); assay: qHTS Assay for Antagonists of Acetylcholine Muscarinic M1 Receptor: Measurement of IP-One Response (AID 944; active means well fitted curve in the direction sought with a large enough effect; an effect the other way counts as inactive or inconclusive; further: nearly all actives have a fitted effect of over 75% in size)
Procedure, shortened: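 IP1 accumulation measured via TR-FRET between d2-IP1 and Eu-cryptate anti-IP1 antibody after carbachol (200 nM, EC80) stimulation for 30 min; rat M1-transfected CHO cells received compound 10 min before agonist.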

[12] = target: Pyruvate kinase (Leishmania mexicana) (UniProt Q27686); assay: qHTS Validation Assay for Inhibitors of Leishmania Mexicana Pyruvate Kinase (AID 945; active means well fitted curve in the direction sought with a large enough effect; an effect the other way counts as inactive or inconclusive;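 further: 0% = DMSO only neutral control wells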)
Pyruvate kinase (Leishmania mexicana), sequence (Q27686 2-499 E452W): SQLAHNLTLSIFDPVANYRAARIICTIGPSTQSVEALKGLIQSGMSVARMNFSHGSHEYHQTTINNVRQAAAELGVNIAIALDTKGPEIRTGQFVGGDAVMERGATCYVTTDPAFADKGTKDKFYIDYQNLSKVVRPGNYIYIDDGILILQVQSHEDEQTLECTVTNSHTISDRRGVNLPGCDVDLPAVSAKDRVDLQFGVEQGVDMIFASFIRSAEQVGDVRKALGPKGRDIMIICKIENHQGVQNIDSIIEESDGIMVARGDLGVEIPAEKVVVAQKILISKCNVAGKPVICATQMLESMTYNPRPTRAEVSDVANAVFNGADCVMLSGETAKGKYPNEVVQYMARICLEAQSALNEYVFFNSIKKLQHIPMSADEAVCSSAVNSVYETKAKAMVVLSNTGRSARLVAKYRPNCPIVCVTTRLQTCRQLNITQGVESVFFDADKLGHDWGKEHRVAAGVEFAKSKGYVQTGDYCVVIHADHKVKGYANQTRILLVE
Procedure, shortened: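 Compounds are tested as eight-point concentration series. Reactions contain 0.2 nM LmPYK E451W, 0.5 mM PEP, 0.1 mM ADP, 7 mM MgCl2 and 50 mM KCl at pH 7.2, run 1 h at room temperature, then read by PKLight luminescence.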

[13] = target: Pyruvate kinase PKM (Homo sapiens) (UniProt P14618); assay: qHTS Assay for Activators of Human Muscle Pyruvate Kinase (AID 954; active means well fitted curve in the direction sought with a large enough effect, not every such curve was filed as active;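 further: 0% = uninhibited enzyme and -100% = no enzyme or full thiadiazolimine inhibition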)
Pyruvate kinase PKM (Homo sapiens), sequence (P14618 whole entry, looked up): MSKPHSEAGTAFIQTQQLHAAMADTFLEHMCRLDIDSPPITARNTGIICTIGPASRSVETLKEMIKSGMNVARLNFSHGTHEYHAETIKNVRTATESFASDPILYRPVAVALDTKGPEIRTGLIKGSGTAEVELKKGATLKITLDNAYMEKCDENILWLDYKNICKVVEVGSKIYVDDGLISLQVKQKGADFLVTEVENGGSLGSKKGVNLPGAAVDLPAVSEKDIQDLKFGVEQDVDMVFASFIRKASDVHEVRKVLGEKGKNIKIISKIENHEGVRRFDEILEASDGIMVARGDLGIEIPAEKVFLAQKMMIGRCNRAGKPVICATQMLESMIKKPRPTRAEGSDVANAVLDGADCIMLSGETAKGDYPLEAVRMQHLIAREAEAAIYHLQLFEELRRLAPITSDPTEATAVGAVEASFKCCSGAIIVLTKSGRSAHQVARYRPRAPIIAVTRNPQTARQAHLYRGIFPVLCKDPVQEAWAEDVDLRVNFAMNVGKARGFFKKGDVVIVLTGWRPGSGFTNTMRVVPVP
Procedure, shortened: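 PKM2, human, >95% pure, 0.1 nM; PEP 0.5 mM (Km), ADP 0.1 mM; 50 mM imidazole pH 7.2, 50 mM KCl, 0.01% Tween 20, 0.05% BSA; 1 h RT; luciferase luminescence readout.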

[14] = target: Alpha-galactosidase A (Homo sapiens) (UniProt P06280); assay: Counterscreen for Glucocerebrosidase Inhibitors: qHTS Assay for Human alpha-Galactosidase at pH 4.5 (AID 992; active means well fitted curve in the direction sought with a large enough effect; an effect the other way counts as inactive or inconclusive; further: 0% is about no effect)
Alpha-galactosidase A (Homo sapiens), sequence (P06280 whole entry, looked up): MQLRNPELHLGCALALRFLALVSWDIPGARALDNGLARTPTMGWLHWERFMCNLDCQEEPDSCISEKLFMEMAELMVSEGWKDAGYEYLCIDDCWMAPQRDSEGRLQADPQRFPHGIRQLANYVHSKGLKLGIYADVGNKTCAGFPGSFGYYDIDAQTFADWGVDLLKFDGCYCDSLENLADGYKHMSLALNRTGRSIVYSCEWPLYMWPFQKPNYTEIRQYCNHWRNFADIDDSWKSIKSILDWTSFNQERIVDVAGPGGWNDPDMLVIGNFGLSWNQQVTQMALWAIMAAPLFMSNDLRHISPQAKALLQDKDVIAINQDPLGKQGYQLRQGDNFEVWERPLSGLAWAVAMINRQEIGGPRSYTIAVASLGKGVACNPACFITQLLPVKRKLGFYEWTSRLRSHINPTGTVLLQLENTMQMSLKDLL
Procedure, shortened: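 Fluorogenic 4-MU alpha-D-galactoside (80 uM) hydrolysis, 2 nM enzyme, pH 4.5 citrate buffer + 0.005% Tween-20; 20 min RT; NaOH/glycine pH 10 stop; Ex365/Em440. Compounds titrated 0.7 nM–77 uM; Hill-equation AC50.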

[15] = target: alpha-glucosidase (Oryza sativa, rice) (UniProt Q653V4); assay: Counterscreen for Glucocerebrosidase Inhibitors: qHTS Assay for Rice alpha-Glucosidase at pH 5.0 (AID 997; active means well fitted curve in the direction sought with a large enough effect; an effect the other way counts as inactive or inconclusive;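 further: 0% = full activity with enzyme and -100% = basal without enzyme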)
Procedure, shortened: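 Endpoint fluorogenic assay at pH 5.0: compounds (0.7 nM to 77 uM) titrated against 4 nM rice enzyme and 400 uM 4-MU-alpha-glucoside for 20 min at room temperature; NaOH/glycine stop, read ex 365/em 440 nm, Hill-fitted AC50.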

[16] = target: Ubiquitin carboxyl-terminal hydrolase 1 (Homo sapiens) (UniProt O94782); assay: Inhibitors of USP1/UAF1: Pilot qHTS (AID 504865; active means well fitted curve in the direction sought with a large enough effect; an effect the other way counts as inactive or inconclusive;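 further: rhodamine fluorescence freed from ubiquitin-rhodamine substrate followed over time; top concentration of the series differs between compounds; on the % scale 0 is the no-effect control and ±100 the full control effect; nearly all actives have a fitted effect of over 35% in size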)
Ubiquitin carboxyl-terminal hydrolase 1 (Homo sapiens), sequence (O94782 whole entry, looked up): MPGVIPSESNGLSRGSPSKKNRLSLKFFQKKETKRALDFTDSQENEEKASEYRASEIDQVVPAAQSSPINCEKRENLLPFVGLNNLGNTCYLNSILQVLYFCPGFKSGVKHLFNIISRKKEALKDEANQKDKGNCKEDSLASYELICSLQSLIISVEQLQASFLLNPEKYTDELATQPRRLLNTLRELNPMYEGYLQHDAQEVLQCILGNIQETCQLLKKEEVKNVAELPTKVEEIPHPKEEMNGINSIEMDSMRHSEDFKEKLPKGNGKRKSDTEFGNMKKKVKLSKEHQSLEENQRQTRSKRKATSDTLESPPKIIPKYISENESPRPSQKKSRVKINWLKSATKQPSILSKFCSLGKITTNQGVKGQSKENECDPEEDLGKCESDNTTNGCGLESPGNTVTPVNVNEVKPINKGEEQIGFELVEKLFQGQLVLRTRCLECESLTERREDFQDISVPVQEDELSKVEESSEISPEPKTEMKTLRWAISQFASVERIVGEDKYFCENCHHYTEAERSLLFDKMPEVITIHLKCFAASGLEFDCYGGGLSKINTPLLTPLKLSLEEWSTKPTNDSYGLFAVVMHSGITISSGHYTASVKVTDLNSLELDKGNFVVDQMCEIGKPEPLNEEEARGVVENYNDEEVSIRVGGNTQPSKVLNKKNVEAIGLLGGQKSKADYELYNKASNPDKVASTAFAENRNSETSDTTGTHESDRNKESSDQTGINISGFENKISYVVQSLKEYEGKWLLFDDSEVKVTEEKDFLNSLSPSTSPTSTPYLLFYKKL
Procedure, shortened: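 1nM USP1/UAF1 + cpd, 15 min RT; start w/ Ub-Rho 150nM final; kinetic FL 480/540 nm, 6 reads q60 s. Buffer 50mM HEPES pH 7.8, 0.5mM EDTA, 1mM TCEP, 0.01% Tween-20, 0.1 mg/ml BSA.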

[17] = qHTS Assay for Identification of Small Molecule Antagonists for NFkB Signaling Pathway (AID 895; active means well fitted inhibition curve with a large enough effect in the signal ratio, with a control signal flat, not every such curve was filed as active; the % refers to the signal ratio; further: potency means the concentration at half of the fitted maximal effect)
Procedure, shortened: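 ME-180 NFkB-bla cells (beta-lactamase under NFkB response element), plated overnight, treated with compound then 10 pM TNF alpha (about EC50) for 5 hrs at 37 C. LiveBLAzer FRET read at 460/530 nm emission, 405 nm excitation.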

CC(=O)N[C@H](Cc1c[nH]c2ccccc12)C(=O)O
inactive: activity change, negative = inhibition [1] 3.17% [at 7.69 µM] | activity change, negative = inhibition [2] 4.78% [at 7.69 µM] | activity, negative = inhibition [3] 14.4% [at 7.69 µM] | Potency [4] > 46 µM | Potency [5] > 9.22 µM | activity change, negative = inhibition [6] 4.22% [at 11.4 µM] | Potency [7]

O=S(=O)(c1cccc2nsnc12)N1CCN(C/C=C/c2ccccc2)CC1
inactive: activity change, negative = inhibition [1] -6.7% | activity change, negative = inhibition [2] -13.3% | activity, negative = inhibition [3] -15.9% | Potency [4] > 20.6 µM

CCOC(=O)c1c(C)n(C)c2ccc(OC)c(NC(=O)c3cccs3)c12
inactive: activity change, negative = inhibition [1] -7.29% | activity change, negative = inhibition [2] 5.2% | activity, negative = inhibition [3] -16.1% | Potency [4] > 20.6 µM

COC(=O)c1cc(Br)c(=O)n(-c2nccs2)c1
inactive: activity change, negative = inhibition [1] 1.9% | activity change, negative = inhibition [2] -2.48% | activity, negative = inhibition [3] 2.73% | Potency [4] > 20.6 µM

O=C(O)C[C@@H]1CCCc2ccccc2[C@H]1O
inactive: activity change, negative = inhibition [1] 1.66% [at 38 µM] | activity change, negative = inhibition [2] 2.27% [at 38 µM] | activity, negative = inhibition [3] -11.9% [at 38 µM] | Potency [4] > 46 µM | Potency [5] > 46 µM | Potency [6] | Potency [7] | outcome [8] | Potency [9] | Potency [10] | Potency [11] | Potency [12] | outcome [13] | outcome [14] | outcome [15]

CCCCOC(=O)CSC1=C(C#N)C(c2ccccc2OC)C(C#N)C(=O)N1 (centres undefined)
inactive: activity change, negative = inhibition [1] -23.2% | activity change, negative = inhibition [2] 20.9% | activity, negative = inhibition [3] -14% | Potency [4] > 20.6 µM

Cc1cc(N2CCCCC2)nc2ccc(Cc3ccc4nc(N5CCCCC5)cc(C)c4c3)cc12
inactive: activity change, negative = inhibition [1] -0.0465% [at 7.69 µM] | activity change, negative = inhibition [2] -1.68% [at 7.69 µM] | activity, negative = inhibition [3] 8.27% [at 7.69 µM] | Potency [4] > 46 µM | Potency [5] > 9.22 µM | activity change, negative = inhibition [6] 13.5% [at 11.4 µM]

CC(=O)N[C@H]1C[C@@H]1c1ccccc1
inactive: activity change, negative = inhibition [1] 5.08% | activity change, negative = inhibition [2] -8.6% | activity, negative = inhibition [3] 12.8% | Potency [4] > 20.6 µM

CN(C)C(CN1C(=O)C2CC=CCC2C1=O)c1cn(C)c2ccccc12 (centres undefined)
inactive: activity change, negative = inhibition [1] 10.2% | activity change, negative = inhibition [2] 4.1% | activity, negative = inhibition [3] -3.79% | Potency [4] > 20.6 µM

N#Cc1nc(COc2ccccc2F)oc1NCCCn1ccnc1
inactive: activity change, negative = inhibition [1] -26.4% | activity change, negative = inhibition [2] -21.7% | activity, negative = inhibition [3] 5.2% | Potency [4] > 20.6 µM

N#Cc1nc(-c2cccs2)oc1NCCN1CCOCC1
inactive: activity change, negative = inhibition [1] -3.9% | activity change, negative = inhibition [2] -7.03% | activity, negative = inhibition [3] 5.17% | Potency [4] > 20.6 µM

NCCC[C@@](N)(C(=O)O)C(F)F
inactive: activity change, negative = inhibition [1] 6.84% [at 38 µM] | activity change, negative = inhibition [2] -7.76% [at 38 µM] | activity, negative = inhibition [3] 2.8% [at 38 µM] | Potency [4] > 46 µM | Potency [5] > 46 µM | Potency [6] | Potency [7] | outcome [8] | Potency [9] | Potency [11] | Potency [12] | outcome [13] | outcome [14] | outcome [15]

CN(C)C(=O)c1ccc(-c2ccc3ncnc(NC4CC4)c3c2)cc1
inactive: activity change, negative = inhibition [1] -22.9% [at 7.69 µM] | activity change, negative = inhibition [2] 12.3% [at 7.69 µM] | activity, negative = inhibition [3] -3.61% [at 7.69 µM] | Potency [4] > 46 µM | Potency [5] > 46 µM | Potency [6] | Potency [7] | Potency [16]

COc1cccc(C(=O)NCC(=O)n2nc(C)cc2C)c1
inactive: activity change, negative = inhibition [1] 23.4% | activity change, negative = inhibition [2] -4.99% | activity, negative = inhibition [3] 16.7% | Potency [4] > 20.6 µM

CN1C[C@H](C(=O)N[C@]2(C)O[C@]3(O)[C@H]4CCCN4C(=O)[C@H](Cc4ccccc4)N3C2=O)C[C@H]2c3cccc4[nH]cc(c34)C[C@@H]21
inactive: activity change, negative = inhibition [1] 1.56% | activity change, negative = inhibition [2] -6.21% | activity, negative = inhibition [3] -7.06% | Potency [4] > 20.6 µM | Potency [5] > 20.6 µM | Potency [6] | Potency [7]

CCCCC[C@H](O)CCCC(=O)O
inactive: activity change, negative = inhibition [1] -0.599% [at 38 µM] | activity change, negative = inhibition [2] -3.23% [at 38 µM] | activity, negative = inhibition [3] -28.6% [at 38 µM] | Potency [4] > 46 µM | Potency [5] > 46 µM | Potency [6] | Potency [7] | outcome [8] | Potency [9] | Potency [10] | Potency [11] | Potency [12] | outcome [13] | outcome [14] | outcome [15]
active: Potency [17] 5.01 µM
